Data: PubChem BioAssay (Tox21)
Results filed as inconclusive are left out. Active and inactive are the calls of the source. Calls follow the shape of the dose curve; as a rule, active = well fitted curve in the direction sought with a large enough effect in the repeat runs; inconclusive = weak or mixed curves; inactive = no such curve, though single readings can be large; an effect the other way counts as inactive or inconclusive.

Columns and labels:
[1] = A CellTox Green Cytotoxicity Assay to monitor cytotoxicity in HEK293 cells - 40 hour (AID 1224871); also: nearly all actives have a fitted effect of over 45% in size
In short: (§1)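 Nonlytic real-time cytotoxicity: HEK293 + CellTox Green reagent plated, 5 h preincubation, pintool compound addition (23 nL in DMSO), 37 C for 40 h, fluorescence measured at successive time points.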

[2] = qHTS RealTime-Glo MT Cell Viability Assay in HEK293 cells - 16 hour (AID 1224872); also: top concentration of the series differs between compounds; nearly all actives have a fitted effect of over 50% in size
In short: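 Luminescence generated by NanoLuc from substrate produced by living HEK293 cells served as the viability signal. Each value reflects the reading at its stated time point during continuous 40 h compound exposure at 37 C.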

[3] = qHTS RealTime-Glo MT Cell Viability Assay in HepG2 cells - 8 hour (AID 1224873); also: nearly all actives have a fitted effect of over 55% in size
In short: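 HepG2 cells mixed with RealTime-Glo MT reagents (NanoLuc plus cell-permeant prosubstrate) were seeded at 600 cells/well, incubated 5 h at 37 C/5% CO2, then pinned with compounds in DMSO; nonlytic luminescence tracked viability during 40 h treatment.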

[4] = qHTS RealTime-Glo MT Cell Viability Assay in HEK293 cells - 40 hour (AID 1224874); conditions: RealTime-Glo luminescence; max response: active compounds read low; also: nearly all actives have a fitted effect of over 50% in size
In short: (§2)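 Cells were seeded together with NanoLuc luciferase and a prosubstrate that viable cells reduce to a luciferase substrate. After a 5 h incubation at 37 C/5% CO2, compounds were added and luminescence was measured repeatedly during 40 h of treatment.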

[5] = A CellTox Green Cytotoxicity Assay to monitor cytotoxicity in HEK293 cells - 24 hour (AID 1224875); also: series mostly up to about 77 µM; nearly all actives have a fitted effect of over 45% in size
In short: as §1

[6] = A CellTox Green Cytotoxicity Assay to monitor cytotoxicity in HepG2 cells - 16 hour (AID 1224876); also: nearly all actives have a fitted effect of over 45% in size
In short: (§3)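 Read-out is fluorescence of a cyanine dye excluded from live cells that stains DNA of dead HepG2 cells, with signal proportional to cytotoxicity. Plates were read at 0, 8, 16, 24, 32 and 40 h after compound addition.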

[7] = qHTS RealTime-Glo MT Cell Viability Assay in HepG2 cells - 32 hour (AID 1224877); also: nearly all actives have a fitted effect of over 55% in size
In short: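 Tox21 10K library screened in qHTS format on HepG2 cells carrying RealTime-Glo reagents. Compounds were added after a 5 h preincubation, and the luminescent signal from continuous culture was measured repeatedly during 40 h treatment.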

[8] = A CellTox Green Cytotoxicity Assay to monitor cytotoxicity in HepG2 cells - 24 hour (AID 1224878); also: nearly all actives have a fitted effect of over 45% in size
In short: as §3

[9] = A CellTox Green Cytotoxicity Assay to monitor cytotoxicity in HepG2 cells - 40 hour (AID 1224879); also: nearly all actives have a fitted effect of over 40% in size
In short: as §3

[10] = qHTS RealTime-Glo MT Cell Viability Assay in HEK293 cells - 0 hour (AID 1224880)
In short: as §2
% is scaled to controls: 0 for no effect and ±100 for the full control effect.

CCC#N
inactive: Potency [1] | Potency [2] | Potency [3] | max response [4] 0.0723% | Potency [5] | Potency [6] | Potency [7] | Potency [8] | Potency [9] | outcome [10]

CCOP(=S)(OCC)Oc1cc(-c2ccccc2)on1
inactive: Potency [1] | Potency [2] | Potency [3] | max response [4] -12.9% | Potency [5] | Potency [6] | Potency [7] | Potency [8] | Potency [9] | outcome [10]

N#CC(Cl)(Cl)Cl
inactive: Potency [1] | Potency [2] | Potency [3] | max response [4] 3.49% | Potency [5] | Potency [6] | Potency [7] | Potency [8] | Potency [9] | outcome [10]

Nc1ccccc1Cl
inactive: Potency [1] | Potency [2] | Potency [3] | max response [4] 15.7% | Potency [5] | Potency [6] | Potency [7] | Potency [8] | Potency [9] | outcome [10]

CSc1ccc(C(=O)C(C)(C)N2CCOCC2)cc1
inactive: Potency [1] | Potency [2] | Potency [3] | max response [4] 0.297% | Potency [5] | Potency [6] | Potency [7] | Potency [8] | Potency [9]

Cc1cccc(C#N)c1
inactive: Potency [1] | Potency [2] | Potency [3] | max response [4] 6.99% | Potency [5] | Potency [6] | Potency [7] | Potency [8]

O=C1CN2CCOC2(c2ccccc2Cl)c2cc(Cl)ccc2N1 (stereo not drawn)
inactive: Potency [1] | Potency [2] | Potency [3] | max response [4] -7.26% | Potency [5] | Potency [6] | Potency [7] | Potency [8] | Potency [9] | outcome [10]

c1ccc(N2CCNCC2)cc1
inactive: Potency [1] | Potency [2] | Potency [3] | max response [4] 16.9% | Potency [5] | Potency [6] | Potency [7] | Potency [8] | Potency [9]

ClCC(Cl)(Cl)Cl
inactive: Potency [1] | Potency [2] | Potency [3] | max response [4] -0.0203% | Potency [5] | Potency [6] | Potency [7] | Potency [8] | Potency [9] | outcome [10]

NC(=S)C(N)=S
inactive: Potency [1] | Potency [2] | Potency [3] | max response [4] 4.8% | Potency [5] | Potency [6] | Potency [7] | Potency [8]

CCOP(=S)(OCC)Oc1nc(Cl)n(C(C)C)n1
inactive: Potency [1] | Potency [2] | Potency [3] | max response [4] 3.99% | Potency [5] | Potency [6] | Potency [7] | Potency [8] | Potency [9]

O=C(O)C(Br)CBr (stereo not drawn)
inactive: Potency [1] | Potency [2] | Potency [3] | max response [4] 26% | Potency [5] | Potency [6] | Potency [7] | Potency [8] | Potency [9] | outcome [10]

CN1C[C@@H](NS(=O)(=O)N(C)C)C[C@@H]2c3cccc4c3c(cn4C)C[C@H]21
inactive: Potency [1] | Potency [2] | Potency [3] | max response [4] -20.7% | Potency [5] | Potency [6] | Potency [7] | Potency [8] | Potency [9] | outcome [10]

CC(=O)CC(c1ccc(Cl)cc1)c1c(O)c2ccccc2oc1=O (stereo not drawn)
inactive: Potency [1] | Potency [2] | Potency [3] | max response [4] -9.42% | Potency [5] | Potency [6] | Potency [7] | Potency [8] | Potency [9] | outcome [10]

CCCCP(CCCC)CCCC
inactive: Potency [1] | Potency [2] | Potency [3] | max response [4] -4.34% | Potency [5] | Potency [6] | Potency [7] | Potency [8] | Potency [9]

COc1cc(OC)nc(NC(=O)NS(=O)(=O)c2ncccc2OCC(F)(F)F)n1
inactive: Potency [1] | Potency [2] | Potency [3] | max response [4] 0.591% | Potency [5] | Potency [6] | Potency [7] | Potency [8] | Potency [9]

O=C(Oc1ccc(Br)cc1)N1CCN2CCC1CC2
inactive: Potency [1] | Potency [2] | Potency [3] | max response [4] -0.781% | Potency [5] | Potency [6] | Potency [7] | Potency [8] | Potency [9]

Cc1cc(C)c(C(=O)P(=O)(C(=O)c2c(C)cc(C)cc2C)c2ccccc2)c(C)c1
inactive: Potency [1] | Potency [2] | Potency [3] | max response [4] -8.76% | Potency [5] | Potency [6] | Potency [7] | Potency [8] | Potency [9]

CC(Cl)(Cl)[N+](=O)[O-]
inactive: Potency [1] | Potency [2] | Potency [3] | max response [4] 2.41% | Potency [5] | Potency [6] | Potency [7] | Potency [8] | Potency [9]

O=C(Nc1ccccc1)c1ccccc1I
inactive: Potency [1] | Potency [2] | Potency [3] | max response [4] -14.8% | Potency [5] | Potency [6] | Potency [7] | Potency [8]

CN1CCN(C(=O)O[C@H]2c3nccnc3C(=O)N2c2ccc(Cl)cn2)CC1
inactive: Potency [1] | Potency [2] | Potency [3] | max response [4] 6.06% | Potency [5] | Potency [6] | Potency [7] | Potency [8] | Potency [9] | outcome [10]

COP(=S)(OC)Oc1c(Cl)cc(C)cc1Cl
inactive: Potency [1] | Potency [2] | Potency [3] | max response [4] 0.348% | Potency [5] | Potency [6] | Potency [7] | Potency [8] | Potency [9] | outcome [10]

Clc1ccccc1N1CCNCC1
inactive: Potency [1] | Potency [2] | Potency [3] | max response [4] 7.31% | Potency [5] | Potency [6] | Potency [7] | Potency [8] | Potency [9] | outcome [10]

CC(=O)C(Cl)Cl
inactive: Potency [1] | Potency [2] | Potency [3] | max response [4] 7% | Potency [5] | Potency [6] | Potency [7] | Potency [8]

Nc1c(Br)cc([N+](=O)[O-])cc1[N+](=O)[O-]
inactive: Potency [1] | Potency [2] | Potency [3] | max response [4] -10.5% | Potency [5] | Potency [6] | Potency [7] | Potency [8] | Potency [9]
